Shown are actives, neighbours in structure and some others; about 10% of the full set was active somewhere.
NIH3T3 tox: kills NIH 3T3 cells; NIH 3T3 viability, CellTiter-Glo ATP luminescence, 48-72 h; Potency, µM (top dose mostly 96.7 µM), without a hit: at the highest dose activity change, negative = cytotoxicity, most hits filed as inhibitors; 4.3% of 94,000 active; note: nearly all actives have a fitted effect of over 55% in size
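First NIH 3T3 cells are plated at 400 cells/well; next compound is pinned in; then plates incubate 48 or 72 hr at 37 °C; finally CellTiter-Glo is added and luminescence read after 10 min.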
HEK cytotox: HEK 293 cell cytotoxicity | AID 1345083 | 6.6% of 94,000 active | HEK 293 viability, ATP luminescence (CellTiter-Glo), 48-72 h | Potency, µM (series often up to 115 µM), for the others: at the highest dose activity change, negative = cytotoxicity, most hits filed as inhibitors; note: nearly all actives have a fitted effect of over 60% in size
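Cytotoxicity was scored by loss of ATP-coupled luminescence (CellTiter-Glo) in HEK 293 cells. Compound treatment ran 48 or 72 hr at 37 degree Celsius, 5% CO2, 95% humidity.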
GPT2 inhibitor: blocks human glutamate pyruvate transaminase 2; Q8TD30; Potency, µM (highest dose often 57.7 µM), inactives show top-dose activity change, negative = inhibition, usual class: inhibitors; Recombinant GPT2, coupled pyruvate oxidase/HRP Amplex Red fluorescence; AID 1671188; 0.25% of 100,000 active; note: nearly all actives have a fitted effect of over 60% in size
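Fluorescence of coupled pyruvate oxidase/HRP/Amplex Red system (50uM Amplex, 30 min, dark) reports pyruvate formed by GPT2. Enzyme reaction: 10ng/uL GPT2, 2mM L-alanine, 250uM a-KG, 30 min room temperature, pH 7.5; 50uM AOA control.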
FLuc inh: Photinus pyralis luciferase inhibition; P08659; purified P. pyralis luciferase, luminescence, biochemical; Potency, µM (highest dose often 115 µM), hits mostly inhibitors; 2.5% of 76,000 active; note: nearly all actives have a fitted effect of over 65% in size
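Biochemical qHTS: compound (6-point titration) added to 10uM D-luciferin plus 10uM ATP in Tris acetate pH 7.5 buffer with Mg, Tween-20 and BSA, then purified enzyme at 10nM; light output imaged.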
NPR1 antag: human Npr1 receptor antagonism | HEK293 hNpr1 GloSensor cGMP, ANP-stimulated luminescence | Potency, µM (doses to about 46.3 µM), for inactives: at the highest dose activity change, negative = inhibition, usual class: inhibitors | 1.6% of 76,000 active; calls by dose curve; note: nearly all actives have a fitted effect of over 60% in size
Target sequence (P16066 whole entry, looked up): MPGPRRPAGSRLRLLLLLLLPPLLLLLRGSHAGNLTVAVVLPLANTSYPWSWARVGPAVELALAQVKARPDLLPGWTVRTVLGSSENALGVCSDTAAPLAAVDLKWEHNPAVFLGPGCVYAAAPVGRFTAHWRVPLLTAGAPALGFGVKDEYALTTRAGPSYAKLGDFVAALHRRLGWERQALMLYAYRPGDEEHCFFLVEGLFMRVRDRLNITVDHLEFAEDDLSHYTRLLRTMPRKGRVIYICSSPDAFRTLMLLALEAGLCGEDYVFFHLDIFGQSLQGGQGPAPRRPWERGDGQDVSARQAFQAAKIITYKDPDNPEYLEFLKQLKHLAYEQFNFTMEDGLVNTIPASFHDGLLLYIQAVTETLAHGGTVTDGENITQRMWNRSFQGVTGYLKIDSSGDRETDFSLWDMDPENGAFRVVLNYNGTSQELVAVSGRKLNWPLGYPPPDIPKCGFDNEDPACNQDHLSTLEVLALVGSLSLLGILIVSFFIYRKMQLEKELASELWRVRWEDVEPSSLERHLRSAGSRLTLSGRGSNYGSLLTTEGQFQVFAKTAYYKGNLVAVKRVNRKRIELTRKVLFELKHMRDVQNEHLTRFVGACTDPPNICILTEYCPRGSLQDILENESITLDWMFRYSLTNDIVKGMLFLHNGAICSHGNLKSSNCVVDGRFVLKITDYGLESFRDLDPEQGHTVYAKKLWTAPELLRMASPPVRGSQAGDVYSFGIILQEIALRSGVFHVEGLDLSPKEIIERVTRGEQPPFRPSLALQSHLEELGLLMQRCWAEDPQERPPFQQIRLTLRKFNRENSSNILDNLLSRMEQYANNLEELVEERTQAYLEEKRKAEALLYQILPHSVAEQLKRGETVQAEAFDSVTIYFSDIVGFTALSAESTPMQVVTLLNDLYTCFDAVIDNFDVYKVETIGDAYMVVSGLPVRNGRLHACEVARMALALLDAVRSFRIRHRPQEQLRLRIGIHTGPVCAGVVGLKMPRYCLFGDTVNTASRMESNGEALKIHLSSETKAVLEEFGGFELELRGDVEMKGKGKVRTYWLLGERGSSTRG
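HEK293 cells stably expressing human Npr1 and cGMP GloSensor pGS-40F, loaded 2 h with 2% GloSensor reagent, given compound 30 min at room temperature. Luminescence read before and 20 min after 0.1 nM hNppA.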
* marks the source's active call; other numbers are inactive results; i = inactive; ? = inconclusive; / = no result given; [ ] = remark or other dose. Unless noted, calls come from the whole dose curve; as a rule, active = well fitted curve in the direction sought with a large enough effect; inconclusive = small, poorly fitted or top-dose-only effect, or another doubt; inactive = no such curve, though single readings can be large; an effect the other way counts as inactive or inconclusive. % is set by controls: 0 for no effect and ±100 for the full control effect; potency is the fitted concentration of half-maximal effect.

SMILES	NIH3T3 tox	HEK cytotox	GPT2 inhibitor	FLuc inh	NPR1 antag
NC(=O)C1CCN(C(=O)C[C@@H]2CCNC[C@@H]2Cc2cc(COc3ccccc3)on2)CC1	i	i	i	i	-2%
O=C(c1cnc2c(c1)N(C(=O)CCc1ccccc1)CCC2)N1CCC(c2ccccc2)CC1	?	79µM*	-5%	i	5%
COCCNC(=O)[C@@H]1Cc2cn(Cc3nccn3C)c3cccc(c23)[C@H](CC(C)C)N1	-22%[174 µM]	40µM*	3%[88.5 µM]	i	4%[70.6 µM]
O=C(c1nc(-c2cc(Cl)cc(Cl)c2)c2ccccn12)N1CCOCC1	-25%	?	i	i	-12%
Cc1nc2cccnc2n1CC1CCCN(C(=O)Nc2ccc3c(c2)OCCO3)C1 (stereo not given)	-2%	?	i	i	2%
COc1ccc(C2Cn3nnc(C(=O)N4CCN(C(=O)c5c(F)cccc5F)CC4)c3CO2)cc1 (stereo not given)	?	?	i	i	-2%
O=C(NC1CCCN(c2ccnc3ccnn23)C1)c1ccc(C(F)(F)F)cc1 (stereo not given)	?	28µM*	-9%	/	/
N#Cc1ccc(CN2CCn3c(nn(-c4cccc(Cl)c4)c3=O)C2)cc1	?	?	i	/	/
CN(C)c1cccc(C(=O)N2CCCN(c3cc(-c4ccc(F)cc4)[nH]n3)CC2)c1	3%	?	2%	22µM*	-21%
Cc1ccsc1CN1CCC(Oc2ccccc2-c2nc(-c3ccncc3)no2)C1 (stereo not given)	32µM*	25µM*	i	?	-23%
COc1ccc(CN2CCN(c3nc(C)ccc3C#N)CC2CCO)cc1C (stereo not given)	?	50µM*	-3%[11.5 µM]	i	-19%
CN1CCN(Cc2ccc(-c3cnc4c(OCc5ccccc5)nccn34)cc2)CC1	?	?	-7%[88.5 µM]	32µM*	?
COc1ccc(CC(=O)N2CCc3cn(C)c4cccc(c34)C2)cc1	?	?	i	i	4%
CC(=O)NCCc1ncc(C)n1C1CCCCCC1	?	-7%	?	i	2%
CC(C)C[C@@H]1N[C@H](C(=O)NCCOc2ccccc2)Cc2c[nH]c3cccc1c23	28µM*	?	-18%[88.5 µM]	i	-29%[70.6 µM]
CCc1nc(-c2c3n(c(=O)n(Cc4ccc(C(=O)OC)cc4)c2=O)CCCC3)no1	i	-1%	i	i	-5%
CCc1cccc2c(C(CC(=O)N3CCCC3)c3ccc(Cl)c(Cl)c3)c[nH]c12 (stereo not given)	?	40µM*	i	i	5%
O=C(C1CCCO1)N1CCc2c(n(Cc3ccccc3)n(-c3ccccc3)c2=O)C1 (stereo not given)	32µM*	-6%[172 µM]	0%[88.5 µM]	i	2%[70.6 µM]
CCCN1C(=O)Cc2ccccc2C1C(=O)N1CCN(c2ccccc2)CC1 (stereo not given)	-10%	?	i	i	-1%
CN(c1ccccc1)c1ccc2nnc(-c3cc(C(=O)N4CC(O)C4)ccn3)n2n1	100µM*	?	-3%[88.5 µM]	i	4%[70.6 µM]
O=C1NC2(CCN(Cc3ccsc3)CC2)COc2ccccc21	?	63µM*	0%[88.5 µM]	i	-17%[70.6 µM]
COc1cccc(CNc2ccc(S(=O)(=O)Nc3nc4ccccc4s3)cc2)c1O	/	/	3%	/	/
CC(=O)N1CCN(C(=O)c2cn3cc(-c4ccc(F)cc4)sc3n2)CC1	-30%	-4%	i	/	/
COc1ccc(-c2onc(C)c2C(=O)NCc2c(OC)cc(OC)cc2OC)cc1	?	32µM*	5%	i	-10%
CN1CCN(C[C@@H]2CN(C(=O)C3(c4ccccc4)CC3)C[C@@H]2CO)CC1	-4%	-13%	4%	i	1%
SMILES	NIH3T3 tox	HEK cytotox	GPT2 inhibitor	FLuc inh	NPR1 antag
Cc1ccc(CNC(=O)Cn2c(N3CCc4ccccc4C3)nc(C)cc2=O)cc1	?	?	i	i	?
COc1ccccc1-c1cccc(C(=O)N2CCN(C(=O)c3cccc(Cl)c3)CC2)c1	?	40µM*	i	/	/
COC(=O)c1ccc(CNC(=O)CC2c3cccnc3C(=O)N2c2c(Cl)cccc2Cl)cc1 (stereo not given)	?	?	-1%[27.3 µM]	/	/
COC(=O)c1ccccc1NC(=O)N1CCC[C@@H](O)[C@H](NC(=O)c2ccc(OCc3c(C)noc3C)cc2)C1	40µM*	?	-2%	i	-4%
CCOc1ccc(NC(=O)Cn2cccc2-c2nc(-c3ccccc3)no2)cc1	?	28µM*	-4%	i	-4%
O=C(c1ccccc1F)N1CCCC(C(=O)N2CCCC2c2nc3ccncc3[nH]2)C1 (stereo not given)	-9%	i	?	/	/
COC(=O)[C@@H]1Cc2ncn(Cc3ccc(OC)cc3)c2CN1S(=O)(=O)c1ccc(F)cc1	79µM*	-5%	?	i	3%
OCC1(Cc2ccc(F)cc2)CCCN(c2nc3ccccc3s2)C1 (stereo not given)	?	40µM*	-7%	i	?
Cc1ccc([S+](=O)([O-])N2CCN(c3nccc(Nc4ccccc4F)n3)CC2)cc1	?	32µM*	i	/	/
CN1C[C@@H](NS(=O)(=O)c2ccc(Cl)cc2)C[C@H]1c1nc(-c2ccc(F)cc2)no1	?	?	-1%	40µM*	-22%
O=C(NCc1ccccc1Cl)C1(c2ccc(Cl)cc2)CCOCC1	-24%	?	/	/	/
CC(=O)NC[C@H]1Cn2c(-c3ccc4c(c3)OCCO4)cnc2CO1	i	i	-4%[88.5 µM]	i	-2%[70.6 µM]
Cc1ccc(-c2noc([C@@H]3Cc4nc[nH]c4CN3Cc3ccccc3)n2)cc1	79µM*	100µM*	-5%[88.5 µM]	?	-12%[70.6 µM]
CC(=O)N1CC2(CCCN(Cc3ccc(Cl)cc3)C2)Cc2ccccc21 (stereo not given)	-19%	?	1%	/	/
CC(C)(C)CC(=O)Nc1nc2c(s1)C[C@@H]1[C@](C)(CO)[C@H](O)CC[C@@]1(C)[C@@H]2CC(=O)NC1CCCC1	?	-11%	-3%	i	0%
Cc1ccc(C(=O)N2CCCC(n3cc(-c4nc(-c5ccccc5)no4)nn3)C2)s1 (stereo not given)	?	?	i	?	10µM*
COc1ccccc1-c1cccc(C(=O)N2CCN(C(=O)Nc3ccc(Cl)cc3)CC2)c1	?	?	-2%	/	/
CN1c2cc(C(=O)Nc3ccc(OC(F)(F)F)cc3)ccc2C(=O)N2CCCC21 (stereo not given)	-1%	-24%	i	40µM*	0%
Cc1ccccc1-n1nc(C)c([C@H]2C=C[C@@H](OC(=O)N[C@H](C)c3ccccc3)C2)c1C	?	?	0%[88.5 µM]	i	-18%[70.6 µM]
O=C(NCc1ccc2c(c1)OCO2)c1ccc(-c2ccc(N3CCSCC3)nc2)cc1	?	?	i	?	-8%
CCCCCNc1ncnc2c1CN(c1cccnc1)C(=O)CN2C	-10%	5%	i	/	/
Cc1cc(=O)n(CC(=O)Nc2ccccc2C)c(-c2ccc(Cl)cc2)n1	35µM*	?	-17%	i	-3%
CCc1cccc2c(C(CC(=O)NCc3ccc4c(c3)OCO4)c3ccc(OC)c(OC)c3)c[nH]c12 (stereo not given)	?	35µM*	-3%	i	-21%

Screening results deposited in PubChem BioAssay by National Center for Advancing Translational Sciences (NCATS).
